Results as given in the supplement of paper PMC11732987, “Enantioselective OTUD7B fragment discovery through chemoproteomics screening and high-throughput optimisation” (Communications Chemistry, 2025).

Legend:
Test in all cases: log2 ratio of Biotin-Ahx-Ub-VS probe labelling (fragment/DMSO); higher = less target engagement (more negative = stronger competition), active = hit call of the paper (q ≤ 0.05, log2 ratio ≤ -1)
Settings in all cases: compound concentration: 200 uM; treatment time: 3 h
USP42 = target: T1, USP42 (UniProt Q9H9J4)
T1 sequence (whole entry): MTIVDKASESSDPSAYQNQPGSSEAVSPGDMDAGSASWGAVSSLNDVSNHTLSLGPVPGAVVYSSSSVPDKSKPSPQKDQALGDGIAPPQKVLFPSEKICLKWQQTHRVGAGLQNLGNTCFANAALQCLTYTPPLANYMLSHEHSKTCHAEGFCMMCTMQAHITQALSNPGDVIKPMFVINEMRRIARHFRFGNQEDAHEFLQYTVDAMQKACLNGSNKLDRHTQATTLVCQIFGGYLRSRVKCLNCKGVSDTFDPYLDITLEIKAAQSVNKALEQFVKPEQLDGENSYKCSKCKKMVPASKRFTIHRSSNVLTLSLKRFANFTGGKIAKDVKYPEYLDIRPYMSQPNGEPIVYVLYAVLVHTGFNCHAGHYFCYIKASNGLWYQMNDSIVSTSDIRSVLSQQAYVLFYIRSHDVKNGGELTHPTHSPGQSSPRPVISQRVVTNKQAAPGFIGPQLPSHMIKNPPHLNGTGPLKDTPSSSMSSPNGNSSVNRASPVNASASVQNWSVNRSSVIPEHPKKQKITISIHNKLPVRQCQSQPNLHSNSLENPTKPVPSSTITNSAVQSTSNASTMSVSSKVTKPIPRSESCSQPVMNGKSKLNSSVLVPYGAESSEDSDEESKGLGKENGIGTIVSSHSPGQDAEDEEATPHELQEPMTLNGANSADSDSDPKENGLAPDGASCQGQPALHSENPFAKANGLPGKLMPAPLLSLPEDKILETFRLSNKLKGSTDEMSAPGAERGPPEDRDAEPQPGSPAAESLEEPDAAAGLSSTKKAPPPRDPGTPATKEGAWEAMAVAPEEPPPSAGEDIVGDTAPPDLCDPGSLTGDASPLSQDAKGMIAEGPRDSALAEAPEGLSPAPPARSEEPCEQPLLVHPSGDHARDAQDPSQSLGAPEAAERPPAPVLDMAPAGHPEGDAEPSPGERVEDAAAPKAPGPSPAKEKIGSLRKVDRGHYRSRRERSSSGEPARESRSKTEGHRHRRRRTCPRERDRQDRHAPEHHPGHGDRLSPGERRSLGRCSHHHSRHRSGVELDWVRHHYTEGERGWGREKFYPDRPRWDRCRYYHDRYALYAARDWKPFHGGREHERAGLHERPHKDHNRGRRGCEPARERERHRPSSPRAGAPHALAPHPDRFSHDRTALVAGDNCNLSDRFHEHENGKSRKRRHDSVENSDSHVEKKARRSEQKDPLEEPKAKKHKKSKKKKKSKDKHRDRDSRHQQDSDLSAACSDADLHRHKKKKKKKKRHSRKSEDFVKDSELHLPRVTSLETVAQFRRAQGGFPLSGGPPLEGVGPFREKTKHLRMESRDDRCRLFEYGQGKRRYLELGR
Outline: (§1)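 HEK293T lysate (495 µg per sample, in Tris/CHAPS/IGEPAL buffer with protease inhibitors) was treated in triplicate with fragment at 200 µM or with DMSO for 3 h. It was then treated with Biotin-Ahx-Ub-VS (0.5 µM final) for 1 h. Labelled DUBs were NeutrAvidin-enriched, digested with LysC and trypsin, and run by diaPASEF LC-MS/MS. Spectronaut label-free quantities were global-median-normalised. Values are average log2 ratios fragment/DMSO by unpaired t-test, using proteins with ≥2 unique peptides.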

USP46 = USP46 (UniProt P62068)
Outline: as §1

USP47 = target: T2, USP47 (UniProt Q96K76)
T2 sequence (whole entry): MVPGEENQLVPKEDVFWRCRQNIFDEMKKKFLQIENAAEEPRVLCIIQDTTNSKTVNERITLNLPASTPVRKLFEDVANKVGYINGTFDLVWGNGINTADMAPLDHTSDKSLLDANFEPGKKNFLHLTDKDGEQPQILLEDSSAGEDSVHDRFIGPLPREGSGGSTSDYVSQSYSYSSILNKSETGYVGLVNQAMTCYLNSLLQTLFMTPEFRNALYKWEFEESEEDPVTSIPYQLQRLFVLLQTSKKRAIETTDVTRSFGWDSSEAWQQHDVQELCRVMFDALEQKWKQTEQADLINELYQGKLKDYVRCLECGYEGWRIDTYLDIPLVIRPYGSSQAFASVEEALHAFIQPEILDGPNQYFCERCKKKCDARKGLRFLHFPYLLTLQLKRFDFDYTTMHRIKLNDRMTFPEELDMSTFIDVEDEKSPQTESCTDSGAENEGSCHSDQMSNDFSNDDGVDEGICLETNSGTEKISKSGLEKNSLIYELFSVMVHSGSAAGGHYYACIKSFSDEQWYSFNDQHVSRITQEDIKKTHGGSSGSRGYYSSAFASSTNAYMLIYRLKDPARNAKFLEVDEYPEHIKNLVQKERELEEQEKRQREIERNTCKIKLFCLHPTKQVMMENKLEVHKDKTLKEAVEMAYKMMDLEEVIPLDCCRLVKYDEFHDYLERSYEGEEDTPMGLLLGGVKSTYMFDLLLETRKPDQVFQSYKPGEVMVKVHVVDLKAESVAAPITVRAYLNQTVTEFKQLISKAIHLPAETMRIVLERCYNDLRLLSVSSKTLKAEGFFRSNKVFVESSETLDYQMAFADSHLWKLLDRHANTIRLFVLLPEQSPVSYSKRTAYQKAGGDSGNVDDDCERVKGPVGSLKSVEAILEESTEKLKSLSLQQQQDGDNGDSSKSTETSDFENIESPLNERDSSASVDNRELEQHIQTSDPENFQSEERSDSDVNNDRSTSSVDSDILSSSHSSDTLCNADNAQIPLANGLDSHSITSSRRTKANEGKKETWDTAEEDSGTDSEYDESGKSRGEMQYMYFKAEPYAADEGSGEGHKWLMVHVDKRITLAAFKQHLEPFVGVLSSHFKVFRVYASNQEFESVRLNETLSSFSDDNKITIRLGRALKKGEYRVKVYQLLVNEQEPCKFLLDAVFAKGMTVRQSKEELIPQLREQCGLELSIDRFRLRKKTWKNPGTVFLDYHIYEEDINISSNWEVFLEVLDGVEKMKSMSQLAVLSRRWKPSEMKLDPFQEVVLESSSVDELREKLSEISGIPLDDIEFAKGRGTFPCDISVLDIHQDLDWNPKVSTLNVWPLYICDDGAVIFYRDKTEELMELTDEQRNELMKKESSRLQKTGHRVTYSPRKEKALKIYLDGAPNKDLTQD
Outline: as §1

USP48 = target: T3, USP48 (UniProt Q86UV5)
T3 sequence (whole entry): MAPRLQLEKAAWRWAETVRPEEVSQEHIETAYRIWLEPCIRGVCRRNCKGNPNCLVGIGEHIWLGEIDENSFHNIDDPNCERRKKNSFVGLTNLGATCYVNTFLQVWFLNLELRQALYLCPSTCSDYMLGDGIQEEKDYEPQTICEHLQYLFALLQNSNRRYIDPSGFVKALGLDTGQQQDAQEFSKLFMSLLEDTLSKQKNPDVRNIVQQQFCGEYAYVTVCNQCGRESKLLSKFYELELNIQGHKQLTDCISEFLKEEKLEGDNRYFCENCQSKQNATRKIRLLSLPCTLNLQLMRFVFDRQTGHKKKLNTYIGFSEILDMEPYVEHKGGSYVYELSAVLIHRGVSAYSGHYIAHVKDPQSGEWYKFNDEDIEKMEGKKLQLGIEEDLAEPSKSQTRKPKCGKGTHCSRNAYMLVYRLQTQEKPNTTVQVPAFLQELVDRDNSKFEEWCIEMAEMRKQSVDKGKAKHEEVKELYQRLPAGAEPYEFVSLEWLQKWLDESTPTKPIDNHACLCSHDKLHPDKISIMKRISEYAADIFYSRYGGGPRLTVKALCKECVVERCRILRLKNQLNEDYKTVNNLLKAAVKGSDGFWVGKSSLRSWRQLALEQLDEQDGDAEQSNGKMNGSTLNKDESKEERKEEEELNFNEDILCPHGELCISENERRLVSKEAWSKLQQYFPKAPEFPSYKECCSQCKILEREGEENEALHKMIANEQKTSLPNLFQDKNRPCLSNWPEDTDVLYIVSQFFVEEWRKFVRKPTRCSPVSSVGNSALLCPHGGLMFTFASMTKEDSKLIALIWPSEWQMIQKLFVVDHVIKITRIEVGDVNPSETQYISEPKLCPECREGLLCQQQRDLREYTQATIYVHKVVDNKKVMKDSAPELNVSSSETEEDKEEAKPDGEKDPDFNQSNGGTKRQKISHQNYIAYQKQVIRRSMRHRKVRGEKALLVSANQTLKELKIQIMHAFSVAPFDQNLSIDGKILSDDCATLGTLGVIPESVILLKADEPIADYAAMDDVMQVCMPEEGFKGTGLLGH
Outline: as §1

USP5 = target: T4, USP5 (UniProt P45974)
T4 sequence (whole entry): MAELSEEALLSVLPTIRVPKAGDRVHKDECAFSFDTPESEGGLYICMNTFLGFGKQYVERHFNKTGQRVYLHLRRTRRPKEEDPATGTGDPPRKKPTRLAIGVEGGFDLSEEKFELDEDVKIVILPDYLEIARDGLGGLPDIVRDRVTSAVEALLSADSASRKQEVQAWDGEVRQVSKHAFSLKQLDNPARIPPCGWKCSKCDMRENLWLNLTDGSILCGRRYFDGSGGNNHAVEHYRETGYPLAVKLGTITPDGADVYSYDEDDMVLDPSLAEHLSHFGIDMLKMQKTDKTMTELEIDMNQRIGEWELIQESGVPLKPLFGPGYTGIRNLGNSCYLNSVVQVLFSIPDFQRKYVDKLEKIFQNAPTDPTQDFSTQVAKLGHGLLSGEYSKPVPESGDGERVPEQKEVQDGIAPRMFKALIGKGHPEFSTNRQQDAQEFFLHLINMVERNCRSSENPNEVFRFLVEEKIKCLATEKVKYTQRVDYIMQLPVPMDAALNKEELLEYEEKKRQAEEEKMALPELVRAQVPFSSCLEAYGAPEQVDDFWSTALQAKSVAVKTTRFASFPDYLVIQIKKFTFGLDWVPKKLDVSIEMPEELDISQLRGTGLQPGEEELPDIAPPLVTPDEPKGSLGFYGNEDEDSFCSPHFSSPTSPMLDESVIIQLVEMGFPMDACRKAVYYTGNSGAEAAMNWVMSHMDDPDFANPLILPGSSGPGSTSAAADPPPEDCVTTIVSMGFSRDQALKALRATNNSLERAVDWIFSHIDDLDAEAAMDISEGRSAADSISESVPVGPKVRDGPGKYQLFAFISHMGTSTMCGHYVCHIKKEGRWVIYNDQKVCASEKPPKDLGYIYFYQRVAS
Outline: as §1

USP54 = USP54 (UniProt Q70EL1)
Outline: as §1

USP7 = USP7 (UniProt Q93009)
Outline: as §1

USP8 = target: T5, USP8 (UniProt P40818)
T5 sequence (whole entry): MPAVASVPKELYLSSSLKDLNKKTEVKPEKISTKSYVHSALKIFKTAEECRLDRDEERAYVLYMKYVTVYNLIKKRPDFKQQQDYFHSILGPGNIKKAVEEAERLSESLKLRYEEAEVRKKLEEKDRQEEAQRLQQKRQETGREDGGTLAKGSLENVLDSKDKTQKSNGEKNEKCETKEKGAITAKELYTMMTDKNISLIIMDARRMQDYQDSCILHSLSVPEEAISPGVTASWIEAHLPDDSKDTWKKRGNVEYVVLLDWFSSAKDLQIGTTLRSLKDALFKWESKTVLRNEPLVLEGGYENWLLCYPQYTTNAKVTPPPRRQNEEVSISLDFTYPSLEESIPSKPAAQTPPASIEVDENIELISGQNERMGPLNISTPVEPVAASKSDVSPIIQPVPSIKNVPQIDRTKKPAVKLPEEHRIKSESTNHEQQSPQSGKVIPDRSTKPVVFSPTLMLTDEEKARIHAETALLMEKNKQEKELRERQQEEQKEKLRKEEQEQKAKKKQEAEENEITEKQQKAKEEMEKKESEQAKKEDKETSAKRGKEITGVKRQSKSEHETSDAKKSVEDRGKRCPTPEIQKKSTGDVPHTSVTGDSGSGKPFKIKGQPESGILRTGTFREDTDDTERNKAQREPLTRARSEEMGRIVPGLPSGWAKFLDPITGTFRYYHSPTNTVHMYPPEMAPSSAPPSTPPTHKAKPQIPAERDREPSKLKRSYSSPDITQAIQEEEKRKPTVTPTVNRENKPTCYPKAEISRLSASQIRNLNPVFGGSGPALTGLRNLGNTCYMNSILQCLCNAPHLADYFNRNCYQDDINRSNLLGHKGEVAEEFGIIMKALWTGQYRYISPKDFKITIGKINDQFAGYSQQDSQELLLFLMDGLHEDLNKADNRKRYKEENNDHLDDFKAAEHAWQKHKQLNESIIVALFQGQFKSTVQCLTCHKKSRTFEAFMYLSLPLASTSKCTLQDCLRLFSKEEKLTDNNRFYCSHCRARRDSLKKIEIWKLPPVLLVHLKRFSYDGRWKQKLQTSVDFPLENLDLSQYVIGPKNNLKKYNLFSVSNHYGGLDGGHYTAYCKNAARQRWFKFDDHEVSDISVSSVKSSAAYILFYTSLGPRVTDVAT
Outline: as §1

Measured: log2 ratio of Biotin-Ahx-Ub-VS probe labelling

USP46, sequence (P62068 whole entry): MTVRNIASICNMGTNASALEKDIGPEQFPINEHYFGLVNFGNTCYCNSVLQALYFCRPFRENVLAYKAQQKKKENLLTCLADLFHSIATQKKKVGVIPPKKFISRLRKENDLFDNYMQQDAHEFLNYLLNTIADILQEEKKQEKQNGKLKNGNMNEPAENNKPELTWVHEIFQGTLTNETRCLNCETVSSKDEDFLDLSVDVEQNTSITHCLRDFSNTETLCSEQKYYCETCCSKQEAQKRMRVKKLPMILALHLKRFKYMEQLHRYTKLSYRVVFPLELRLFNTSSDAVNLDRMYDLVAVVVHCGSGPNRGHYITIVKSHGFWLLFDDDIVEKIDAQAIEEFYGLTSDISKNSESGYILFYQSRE
USP54, sequence (Q70EL1 whole entry): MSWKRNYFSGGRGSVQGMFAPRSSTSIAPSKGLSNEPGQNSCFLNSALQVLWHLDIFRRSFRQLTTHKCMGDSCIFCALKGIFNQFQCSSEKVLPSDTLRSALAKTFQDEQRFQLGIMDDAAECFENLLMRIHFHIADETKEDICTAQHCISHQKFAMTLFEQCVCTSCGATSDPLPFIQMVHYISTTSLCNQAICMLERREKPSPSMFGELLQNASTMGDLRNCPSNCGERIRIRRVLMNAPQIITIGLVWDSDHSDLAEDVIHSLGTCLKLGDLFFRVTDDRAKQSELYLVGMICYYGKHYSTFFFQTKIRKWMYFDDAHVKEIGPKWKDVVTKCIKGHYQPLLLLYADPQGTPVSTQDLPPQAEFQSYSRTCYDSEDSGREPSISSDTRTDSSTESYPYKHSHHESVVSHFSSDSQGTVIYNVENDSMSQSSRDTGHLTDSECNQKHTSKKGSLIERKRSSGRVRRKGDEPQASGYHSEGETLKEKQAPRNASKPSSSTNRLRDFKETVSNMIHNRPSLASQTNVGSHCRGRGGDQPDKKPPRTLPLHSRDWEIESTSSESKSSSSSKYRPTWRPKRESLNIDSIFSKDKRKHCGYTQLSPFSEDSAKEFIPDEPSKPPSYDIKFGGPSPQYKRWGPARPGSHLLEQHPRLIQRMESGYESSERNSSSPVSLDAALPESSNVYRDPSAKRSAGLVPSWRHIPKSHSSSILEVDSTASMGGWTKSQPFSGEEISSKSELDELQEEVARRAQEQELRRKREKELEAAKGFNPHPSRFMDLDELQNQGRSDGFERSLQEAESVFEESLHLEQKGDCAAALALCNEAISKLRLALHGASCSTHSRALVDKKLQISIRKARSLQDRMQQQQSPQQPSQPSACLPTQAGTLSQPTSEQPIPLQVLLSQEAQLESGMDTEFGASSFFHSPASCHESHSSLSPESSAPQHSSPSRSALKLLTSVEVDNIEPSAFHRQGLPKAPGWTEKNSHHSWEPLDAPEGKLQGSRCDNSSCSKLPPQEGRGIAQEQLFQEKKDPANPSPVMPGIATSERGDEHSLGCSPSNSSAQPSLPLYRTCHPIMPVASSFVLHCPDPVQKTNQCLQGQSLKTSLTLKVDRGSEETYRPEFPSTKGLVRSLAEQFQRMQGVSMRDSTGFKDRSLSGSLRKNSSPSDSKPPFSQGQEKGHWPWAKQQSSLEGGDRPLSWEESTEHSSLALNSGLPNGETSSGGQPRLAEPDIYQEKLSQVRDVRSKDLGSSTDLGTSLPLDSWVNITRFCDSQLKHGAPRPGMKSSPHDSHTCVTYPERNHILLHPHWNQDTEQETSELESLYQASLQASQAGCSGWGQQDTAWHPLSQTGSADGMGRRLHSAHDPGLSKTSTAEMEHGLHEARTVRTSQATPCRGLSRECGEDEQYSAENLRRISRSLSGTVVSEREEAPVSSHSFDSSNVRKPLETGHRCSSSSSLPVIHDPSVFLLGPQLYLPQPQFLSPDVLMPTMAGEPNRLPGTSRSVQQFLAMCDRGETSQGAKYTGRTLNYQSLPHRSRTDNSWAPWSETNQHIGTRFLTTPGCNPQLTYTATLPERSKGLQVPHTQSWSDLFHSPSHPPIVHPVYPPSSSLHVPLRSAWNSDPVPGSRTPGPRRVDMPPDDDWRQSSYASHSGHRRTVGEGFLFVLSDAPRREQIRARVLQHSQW
USP7, sequence (Q93009 whole entry, looked up): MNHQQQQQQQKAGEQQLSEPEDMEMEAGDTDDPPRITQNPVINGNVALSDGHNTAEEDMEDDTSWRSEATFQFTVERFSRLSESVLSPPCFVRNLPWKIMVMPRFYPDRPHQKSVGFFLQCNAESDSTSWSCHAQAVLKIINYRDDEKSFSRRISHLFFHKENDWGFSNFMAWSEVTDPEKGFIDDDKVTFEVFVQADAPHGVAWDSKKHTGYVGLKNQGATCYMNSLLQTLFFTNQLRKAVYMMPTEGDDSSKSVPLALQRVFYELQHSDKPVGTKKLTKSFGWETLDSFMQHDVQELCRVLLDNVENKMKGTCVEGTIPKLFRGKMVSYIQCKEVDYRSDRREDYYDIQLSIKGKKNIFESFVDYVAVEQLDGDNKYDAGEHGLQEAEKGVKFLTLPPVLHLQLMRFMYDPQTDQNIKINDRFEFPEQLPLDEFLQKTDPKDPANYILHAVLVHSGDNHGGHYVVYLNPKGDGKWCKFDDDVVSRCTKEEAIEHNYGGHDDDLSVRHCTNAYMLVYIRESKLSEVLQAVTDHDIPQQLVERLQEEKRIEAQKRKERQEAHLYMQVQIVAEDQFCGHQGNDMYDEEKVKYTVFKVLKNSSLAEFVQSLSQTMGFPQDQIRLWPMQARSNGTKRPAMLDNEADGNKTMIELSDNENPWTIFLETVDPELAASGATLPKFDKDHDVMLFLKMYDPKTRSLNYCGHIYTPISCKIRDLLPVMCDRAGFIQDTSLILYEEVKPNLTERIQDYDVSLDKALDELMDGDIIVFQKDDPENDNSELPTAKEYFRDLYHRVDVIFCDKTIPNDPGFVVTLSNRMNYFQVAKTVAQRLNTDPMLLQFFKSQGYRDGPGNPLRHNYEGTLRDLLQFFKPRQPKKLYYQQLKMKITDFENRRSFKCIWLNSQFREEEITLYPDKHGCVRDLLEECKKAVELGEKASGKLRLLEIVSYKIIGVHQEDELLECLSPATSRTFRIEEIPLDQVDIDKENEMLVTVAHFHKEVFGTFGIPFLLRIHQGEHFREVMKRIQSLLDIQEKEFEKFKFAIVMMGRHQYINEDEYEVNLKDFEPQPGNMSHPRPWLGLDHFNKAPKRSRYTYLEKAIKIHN

O=C(CCl)N1CCN2C(=O)CCC2C1 (stereo not drawn)
inactive: USP42 -0.359 | USP46 0.247 | USP47 -0.0244 | USP48 -0.154 | USP5 0.153 | USP54 0.776 | USP7 -0.0819 | USP8 -0.376
